# Measurements from PubChem BioAssay AID493200 (National Center for Advancing Translational Sciences (NCATS), 2011).
# Inconclusive results are not listed. Calls of active or inactive are those of the source. Calls come from the whole dose curve; as a rule, active = well fitted activation curve with a large enough effect; inconclusive = small, poorly fitted or top-dose-only effect; inactive = no such curve, though single readings can be large or run the other way.
# Experiment: qHTS Assay for Rab9 Promoter Activators: Initial hit validation from the primary screen
# Conditions: Huh7 Rab9 promoter luciferase reporter, 24 h; series mostly up to 46.1 µM
# From the text: NIH Chemical Genomics Center [NCGC] NIH Molecular Libraries Probe Production centers Network [MLPCN] MLPCN Grant: MH089537-01 Assay Submitter (PI): Yiannis A. Ioannou NCGC Assay Overview: Niemann Pick Type C (NPC) is a rare neurodegenerative lipidosis that is characterized by lipid storage in the endosomal/lysosomal system. Treatment modalities for this devastating disease are currently non-existent due to the severe obstacles associated with accessing the central nervous system with proteins or genes (Ioannou, 2000). We have developed a new paradigm, termed "Orphan Receptor Bypass Therapy" (ORByT), to address these disorders. This paradigm posits the existence of endogenous "suppressor" proteins whose expression can dramatically improve LSD pathogenesis. The goal is the identification/discovery of small chemical compounds that can modulate the expression of these proteins and provide a new treatment modality for these devastating disorders. One such protein whose overexpression reverses aspects of the NPC phenotype is Rab9. We have developed and optimized a cell based luciferase reporter assay in 1536 well format for the identification of up-regulators of the Rab9 promoter. This assay presents data on the validation of hits from the primary screen.
# The Rab9 promoter is cloned in front of the luciferase reporter gene, therefore […] promoter activation results in luciferase expression. Frozen stock of the Rab9 promoter transfected Huh7 cells were obtained from the laboratory of Dr. Yiannis Ioannou (The Mount Sinai School of Medicine, New York, NY). Cells were propagated and maintained at NCGC in medium containing RPMI-1640 supplemented with 10% FBS, 2mM L-glutamine, and 50ug/ml penicillin/streptomycin. Cells were harvested in and plated for assays in OP-MEM I reduced-serum medium supplemented with 10% FBS. The Amplite luciferase reporter gene assay kit was purchased from ABD Bioquest and prepared/stored according to manufacturers recommendations. qHTS Assay Setup: 1.Dispensed 5ul of Huh7 cells stably expressing Rab9-luciferase at a density of 1500 cells per well 1536-well plates. 2.Incubate cells at 37C, 5% CO2, and 95% humidity for 2 hours. 3.Transferred 23nl per well of compound in DMSO solution. 4.Incubated at 37C, 5% CO2, and 95% humidity for 24 hours. 5.Dispensed 3ul per well of Amplite reagent(ABD Bioquest) per well. 6.Incubate at ambient for 10 minutes. 7.Read using the luminescence protocol on the ViewLux plate reader (Perkin Elmer).
row,Structure (SMILES),outcome
1,COc1ccc(C(CC(=O)N2CCC3(CC2)OCCO3)NS(=O)(=O)c2ccc(F)cc2)cc1 (stereo unspecified),inactive
2,O=C1c2ccccc2C(=O)N1Cc1nc2ccccc2c(=O)n1-c1cccnc1,inactive
3,CN1CCc2cc3c(c4c2C1Cc1ccccc1-4)OCO3 (stereo unspecified),inactive
4,CCC(=NCc1cccnc1)c1c(O)n(-c2ccccc2)c(=O)[nH]c1=O,inactive
5,COc1cccc(CCNCc2ccc(SC)cc2)c1,inactive
6,Cc1cccn2c(NCC3CCCO3)c(C(C)C)nc12 (stereo unspecified),inactive
